Assay [1] is described as follows: qHTS assay to identify small molecule antagonists of the estrogen related receptor (ERR) signaling pathway from Tox21 library - cell viability counter screen (AID 1224834). Also: nearly all actives have a fitted effect of over 30% in size. A digest of the protocol: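 CellTiter-Fluor fluorescence, read after 30 min at 37 C, measures viability of ERR cells. Cells plated at 2,000/well and incubated 6 h before pin-tool compound addition, then exposed 17.5 hours at 37 C.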
(In general: qHTS replaces the single test concentration by a dilution series.)

The target in assay [2] is Luciferin 4-monooxygenase (Photinus pyralis) (UniProt P08659). Briefly: qHTS assay to identify small molecule inhibitors of firefly luciferase (AID 1224835). Also: nearly all actives have a fitted effect of over 25% in size. Also: potency is read from the fitted curve at half-maximal effect. A digest of the protocol:
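Inhibition of purified Photinus luciferase is measured by luminescence. Substrate levels (D-luciferin, ATP) sit at their KM values. Each compound is tested in a concentration series.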

A short description of assay [3]: qHTS assay to identify small molecule agonists of the constitutive androstane receptor (CAR) signaling pathway - cell viability counter screen (AID 1224836). Also: nearly all actives have a fitted effect of over 45% in size. Also: potency is read from the fitted curve at half-maximal effect. An outline of the steps: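 Double-stable HepG2 hepatoma cells (hCAR plus CYP2B6-2.2kb) are treated for 23 h at 37 C with test compounds in 15-point concentration series. PK11195 at 0.75 uM final is co-added. Cell viability is quantified by CellTiter-Fluor.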

Assay [4] is described as follows: qHTS assay to identify small molecule antagonists of the constitutive androstane receptor (CAR) signaling pathway - cell viability counter screen (AID 1224837). Also: nearly all actives have a fitted effect of over 45% in size. Also: potency is read from the fitted curve at half-maximal effect. An outline of the steps:
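Cytotoxicity counter-screen: CellTiter-Fluor fluorescence after 23 h compound exposure (15-point qHTS) in double-stable HepG2-CYP2B6-hCAR cells, with 50 nM CITCO added.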

A short description of assay [5]: qHTS assay to identify small molecule antagonists of the estrogen related receptor signaling pathway with the pleiotropic PPARgamma coactivator (PGC) from Tox21 10K library - cell viability counter screen (AID 1224840; active = well fitted cell-killing curve with a large enough effect in the repeat runs, not every such curve was filed as active; also: nearly all actives have a fitted effect of over 40% in size; also: potency is read from the fitted curve at half-maximal effect). An outline of the steps:
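Counter-screen for cytotoxicity: after 17.5 h compound exposure at 37 C, CellTiter-Fluor reagent added to PGC/ERR cells for 30 min and fluorescence read. Cells were seeded at 2,000 per well 6 h before dosing.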

Assay [6] in a line: qHTS assay to identify small molecule agonists of H2AX (AID 1224845; active = well fitted activation curve with a large enough effect in the signal ratio in the repeat runs, not every such curve was filed as active; the % refers to the signal ratio; also: potency is read from the fitted curve at half-maximal effect). An outline of the steps: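 Phospho-H2AX Ser139 measured by HTRF (ex 320 nm; em 665 and 620 nm) after 24 hr antibody incubation. Compounds, 15 concentrations, 0.76% DMSO, were applied to CHO-K1 cells for 3hr at 37C before lysis.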
Assay [7] can be described thus: qHTS assay to identify small molecule agonists of the hypoxia (HIF-1) signaling pathway (AID 1224846; active = well fitted activation curve with a large enough effect in the signal ratio in the repeat runs, not every such curve was filed as active; the % refers to the signal ratio). An outline of the steps:
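Compounds added to ME-180 cells carrying hypoxia-response-element beta-lactamase reporter (0.5% dialyzed FBS, 5 h preplating), 17 h at 37C; agonist activity detected by CCF4-AM B/G FRET read-out.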

The nature of assay [8]: qHTS assay to identify small molecule agonists of the hypoxia (HIF-1) signaling pathway - cell viability counter screen (AID 1224844; calls by dose curve; also: nearly all actives have a fitted effect of over 50% in size; also: potency is read from the fitted curve at half-maximal effect). A digest of the protocol: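 Cytotoxicity measured by CellTiter-Glo ATP luminescence in the wells also read for beta-lactamase signal. Cells were HRE-bla ME-180 (2,000/well, 0.5% dialyzed FBS), exposed to compounds for 17 h at 37C.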
For assay [9], the target named is Thyrotropin receptor (Homo sapiens) (UniProt P16473). Briefly: qHTS assay to identify small molecule agonists of the thyroid stimulating hormone receptor (TSHR) signaling pathway (AID 1224843; calls by dose curve; also: nearly all actives have a fitted effect of over 45% in size; also: potency is read from the fitted curve at half-maximal effect). A digest of the protocol: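 Agonist activity read as cAMP rise via d2/cryptate HTRF competition, 1 h room-temperature detection, in HEK293 cells expressing TSHR. Fifteen-point titrations, each run in triplicate, with a 30 min room-temperature incubation beforehand.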

Assay [10] has as its target Nuclear receptor subfamily 1 group I member 3 (Homo sapiens) (UniProt Q14994). Briefly: qHTS assay to identify small molecule antagonists of the constitutive androstane receptor (CAR) signaling pathway (AID 1224838).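 Also: HepG2 cells stably expressing hCAR with CYP2B6 luciferase reporter stimulated by CITCO; nearly all actives have a fitted effect of over 40% in size.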 Also: potency is read from the fitted curve at half-maximal effect. A digest of the protocol:
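Antagonism measured as luciferase signal (ONE-Glo, 30 min, room temperature) in CAR-stimulated cells: HepG2-CYP2B6-hCAR double-stable line exposed 24 hr at 37 C to compound in a 15-point series plus 50 nM CITCO.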

For assay [11] the target is unchanged. In words: qHTS assay to identify small molecule agonists of the constitutive androstane receptor (CAR) signaling pathway (AID 1224839).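 Also: HepG2 cells stably carrying human CAR and a CYP2B6 luciferase reporter; series mostly up to about 92 µM; nearly all actives have a fitted effect of over 15% in size.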 A digest of the protocol:
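Readout: firefly luciferase luminescence via ONE-Glo. System: HepG2 double-stable for hCAR and CYP2B6-2.2kb. Conditions: 15-point compound titration, PK11195 at 0.75 uM final, 24 h incubation.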

The nature of assay [12]: qHTS assay to identify small molecule antagonists of the estrogen related receptor signaling pathway with the pleiotropic PPARgamma coactivator (PGC) from Tox21 10K library (AID 1224841; call rule not given here; also: actives are mostly falling curves and most rising ones were filed inactive; nearly all actives have a fitted effect of over 50% in size; also: potency is read from the fitted curve at half-maximal effect). A digest of the protocol: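 Luminescence (One-Glo, 30 min at room temperature) after 18 h compound treatment at 37 C of PGC/ERR reporter cells plated at 2,000 cells/well and settled 6 h beforehand.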

A short description of assay [13]: qHTS assay to identify small molecule agonists of the estrogen related receptor signaling pathway with the pleiotropic PPARgamma coactivator (PGC) from Tox21 10K library (AID 1224842). Also: nearly all actives have a fitted effect of over 15% in size. An outline of the steps:
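Luminescence from One-Glo (30 min, room temperature) measured after PGC/ERR cells had 18 h at 37 C with pinned compound (23 nL in DMSO). Cells had been seeded at 2,000 per well and pre-incubated 6 h.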

The structures appear in SMILES notation. Several values for one entry are separate records, joined by “and”; a condition that tells them apart may be missing. Equal values may be shown once. Records with an inconclusive call do not appear. More than one record can exist for a structure, and the calls need not agree. Activity calls are given as the source filed them. Unless noted, calls follow the shape of the dose curve; as a rule, active = well fitted curve in the direction sought with a large enough effect in the repeat runs; inconclusive = weak or mixed curves; inactive = no such curve, though single readings can be large; an effect the other way counts as inactive or inconclusive.

Nuclear receptor subfamily 1 group I member 3 (Homo sapiens), sequence (Q14994 whole entry, looked up): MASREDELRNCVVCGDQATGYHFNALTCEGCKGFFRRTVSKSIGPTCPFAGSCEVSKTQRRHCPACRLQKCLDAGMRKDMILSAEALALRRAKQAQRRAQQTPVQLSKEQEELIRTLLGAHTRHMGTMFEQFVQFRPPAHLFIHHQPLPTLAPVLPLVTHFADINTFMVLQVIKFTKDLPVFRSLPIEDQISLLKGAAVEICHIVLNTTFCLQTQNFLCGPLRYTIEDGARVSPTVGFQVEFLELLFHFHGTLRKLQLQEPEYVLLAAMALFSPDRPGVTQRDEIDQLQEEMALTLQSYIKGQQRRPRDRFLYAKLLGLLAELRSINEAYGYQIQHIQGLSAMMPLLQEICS
Thyrotropin receptor (Homo sapiens), sequence (P16473 whole entry, looked up): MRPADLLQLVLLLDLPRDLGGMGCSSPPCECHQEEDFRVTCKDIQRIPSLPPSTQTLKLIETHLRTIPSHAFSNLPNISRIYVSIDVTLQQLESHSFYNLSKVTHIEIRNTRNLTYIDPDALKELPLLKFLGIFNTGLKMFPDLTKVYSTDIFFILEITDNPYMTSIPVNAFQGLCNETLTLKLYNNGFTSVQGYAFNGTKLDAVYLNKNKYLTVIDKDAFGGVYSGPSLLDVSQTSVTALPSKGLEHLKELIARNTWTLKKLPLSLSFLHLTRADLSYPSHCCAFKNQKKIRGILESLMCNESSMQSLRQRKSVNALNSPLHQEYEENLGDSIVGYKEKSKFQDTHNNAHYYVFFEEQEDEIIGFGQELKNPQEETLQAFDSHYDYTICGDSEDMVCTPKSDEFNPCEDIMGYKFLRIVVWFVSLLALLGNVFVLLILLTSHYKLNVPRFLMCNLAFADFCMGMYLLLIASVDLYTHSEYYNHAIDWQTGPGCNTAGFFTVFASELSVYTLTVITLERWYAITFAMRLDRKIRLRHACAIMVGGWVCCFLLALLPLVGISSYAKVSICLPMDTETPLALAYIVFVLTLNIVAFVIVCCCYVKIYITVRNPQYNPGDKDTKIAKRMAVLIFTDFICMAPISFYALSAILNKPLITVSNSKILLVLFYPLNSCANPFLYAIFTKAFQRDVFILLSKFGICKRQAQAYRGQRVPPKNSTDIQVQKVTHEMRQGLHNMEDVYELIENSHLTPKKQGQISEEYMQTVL
Luciferin 4-monooxygenase (Photinus pyralis), sequence (P08659 whole entry, looked up): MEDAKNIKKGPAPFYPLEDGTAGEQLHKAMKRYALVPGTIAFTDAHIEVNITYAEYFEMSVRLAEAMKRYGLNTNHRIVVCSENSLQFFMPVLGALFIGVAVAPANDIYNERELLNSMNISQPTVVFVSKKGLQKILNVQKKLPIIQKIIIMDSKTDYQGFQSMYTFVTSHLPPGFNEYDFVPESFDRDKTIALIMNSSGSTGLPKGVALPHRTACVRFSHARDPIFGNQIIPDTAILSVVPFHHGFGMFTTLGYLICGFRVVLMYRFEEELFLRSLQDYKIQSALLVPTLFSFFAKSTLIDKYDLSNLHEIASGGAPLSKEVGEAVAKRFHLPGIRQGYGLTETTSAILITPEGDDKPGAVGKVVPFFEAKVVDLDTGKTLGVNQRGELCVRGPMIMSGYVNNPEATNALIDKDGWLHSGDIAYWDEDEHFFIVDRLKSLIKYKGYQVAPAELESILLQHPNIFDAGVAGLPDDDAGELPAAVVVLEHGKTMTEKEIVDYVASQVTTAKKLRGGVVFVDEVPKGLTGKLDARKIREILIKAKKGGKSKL

Consider `COP(=O)(OC)OC=C(Cl)Cl`, for which the Potency result in assay [1], in assay [2], in assay [3], in assay [4], in [5] and in assay [6] was “inactive” each time. The molecule was called inactive in [7].
With `CC[N+]1(C)CCCC1`, the Potency result in assay [2], in assay [3], in [4], in [5] and in [8] was “inactive” each time. Moreover, the call in [7] was inactive.
In the case of `O=S(=O)(O)O`, the Potency result in assay [3], in assay [4], in assay [5] and in assay [8] was “inactive” each time. The molecule was classed as inactive in assay [7].
As to `Nc1ccccc1`, the Potency entry in assay [3], in assay [4], in assay [5] and in assay [9] was “inactive” throughout. The molecule was classed as inactive in assay [7].
As to `CCCCCCCCCCCCn1cc[n+](C)c1`, the Potency entry in assay [2] is “inactive”. In assay [7], the result was inactive.
For `CCCC[n+]1cccc(C)c1`, the Potency entry in assay [2], in assay [3], in [4], in [5] and in [8] was “inactive” throughout. Besides, the outcome in assay [7] was inactive.
For the molecule `CCC[N+]1(C)CCCC1`, the Potency result in [1], in assay [2], in assay [3], in assay [4] and in assay [5] was “inactive” throughout. Also, in assay [7], the molecule was classed as inactive.
For `CCCCCC[n+]1ccccc1`, the Potency entry in [1], in [2], in assay [3], in assay [4], in assay [5] and in [8] was “inactive” throughout. Moreover, the result in [7] was inactive.
Take `N#CS`: the Potency result in [1], in assay [3], in assay [4] and in assay [5] was “inactive” each time.
As for `C=CCOC(Cn1ccnc1)c1ccc(Cl)cc1Cl` (stereo not given), the Potency entry in [2] and in assay [9] was “inactive” in each case. For the same molecule, the Potency in [4] was 61.1 µM (active); in [10] it was 38.7 µM (active) and 48.6 µM (active) and inactive; in [5], 48.6 µM (active) and inactive; in assay [8], 39 µM (active) and inactive.
For the molecule `CCCCCCn1cc[n+](C)c1`, the Potency result in [2], in [3], in [4], in assay [5] and in [6] was “inactive” throughout. Moreover, the call in [7] was inactive.
`CCCCn1cc[n+](C)c1`: the Potency result in assay [3], in assay [4], in assay [5] and in [6] was “inactive” each time. Also, the call in assay [7] was inactive.
For the molecule `CCCC[N+]1(C)CCCCC1`, the Potency result in [2], in [3], in assay [4], in [5], in assay [9] and in [8] was “inactive” throughout. Also, in [6], the Potency entry was “inactive”. Moreover, the molecule was called inactive in assay [7].
In the case of `CCCC[n+]1ccccc1C`, the Potency result in assay [2], in assay [3], in assay [4] and in assay [5] was “inactive” in each case. Further, the molecule was classed as inactive in assay [7].
As to `CN(C)[C@@H]1C(=O)C(C(N)=O)=C(O)[C@@]2(O)C(=O)C3=C(O)c4c(O)cccc4[C@@](C)(O)[C@H]3[C@H](O)[C@@H]12`, the Potency result in assay [2], in assay [3], in assay [4], in assay [5], in assay [9] and in assay [8] was “inactive” throughout.
For `CC(=O)[O][Hg][c]1ccccc1`, the Potency in assay [2] is 1.25 µM (active) and 3.99 µM (active) and 2.75 µM (active); in [3], 2.41 µM (active) and 4.33 µM (active) and 5.96 µM (active); in assay [4], 2.71 µM (active) and 4.33 µM (active) and 5.31 µM (active); in assay [10], 2.41 µM (active) and 4.33 µM (active) and 5.31 µM (active); in assay [5] it was 1.92 µM (active) and 2.43 µM (active) and 6.68 µM (active); in [12], 2.71 µM (active) and 4.86 µM (active) and 9.44 µM (active). The Potency in [9] is 2.71 µM (active) and 770 nM (active) and 9.44 µM (active); in assay [8] it was 154 nM (active) and 1.74 µM (active) and 2.68 µM (active). The Potency entry in assay [11] and in assay [13] was “inactive” in each case.
With `CC(=O)O`, the Potency entry in assay [3], in assay [4] and in assay [5] was “inactive” throughout. In addition, the outcome in assay [7] was inactive.
For `CCCCCCCCCCCCCC[P+](CCCCCC)(CCCCCC)CCCCCC`, the Potency entry in assay [2] and in assay [9] was “inactive” in each case. Further, the Potency in [3] is 7.73 µM (active) and 9.77 µM (active); in assay [4], 12.2 µM (active) and 13.8 µM (active); in assay [5], 21.8 µM (active) and 21.9 µM (active). Further, the molecule was classed as inactive in assay [7].
With `O=c1nc(O)n(Cl)c(=O)n1Cl`, the Potency entry in assay [2], in [3], in assay [4], in assay [5], in assay [12] and in [13] was “inactive” in each case. In addition, the Potency entry in assay [6] is “inactive”. For the same molecule, in assay [7], the molecule was called inactive.
Consider `COc1ccc(N)cc1`, for which the Potency entry in [2], in assay [3], in assay [4], in [5], in assay [9] and in assay [8] was “inactive” in each case. In addition, the Potency in assay [6] was 99.1 µM (active) and 89.8 µM (active). In assay [7], the outcome was inactive.
With `CCCC[N+]1(C)CCCC1`, the Potency entry in [2], in assay [3], in assay [4] and in [5] was “inactive” in each case. The molecule was classed as inactive in assay [7].
